High-throughput results: PubChem, NMMLSC
In the library only some 1.9% were active in any assay of this set; here they are far more common.
VLA-4 allo ag = allosterically activates the human VLA-4 integrin | AID 528 | activation, % at 10 µM (by protocol) | 24,000 tested, under 10 active | P13612 | Jurkat cells, LDV-FITC binding, flow cytometry;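 active means fluorescent ligand binding to cells raised by more than 40% of the manganese-induced maximum; inconclusive means compound's own fluorescence above 85% of the ligand control signal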;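 further: 0% = ligand binding without compound and 100% = manganese-stimulated maximal binding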
VLA-4 antagonist = blocks LDV-FITC ligand binding to Mn2+-activated human VLA-4 integrin; P13612; Jurkat cells, LDV-FITC binding with Mn2+, flow cytometry; 100% = Mn2+-driven binding gain fully reversed; inhibition, % at 10 µM (by protocol); 24,000 tested, 0.2% active;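 active means inhibition above 50%; inconclusive means compound itself fluorescent, judged against control cell fluorescence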;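 further: 0% = Mn2+ stimulated cells lacking compound and 100% = ligand binding without Mn2+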
FPRL1 ligand = binds the human formylpeptide receptor-like-1 FPRL1; P25090; FPRL1-expressing cells, fluorescent ligand binding inhibition, flow cytometry; inhibition, % (concentration not given with the values); 24,000 tested, 0.3% active; AID 441;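 further: 0% = buffer alone and 100% = receptor blocker peptide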
Target sequence (P25090 whole entry, looked up): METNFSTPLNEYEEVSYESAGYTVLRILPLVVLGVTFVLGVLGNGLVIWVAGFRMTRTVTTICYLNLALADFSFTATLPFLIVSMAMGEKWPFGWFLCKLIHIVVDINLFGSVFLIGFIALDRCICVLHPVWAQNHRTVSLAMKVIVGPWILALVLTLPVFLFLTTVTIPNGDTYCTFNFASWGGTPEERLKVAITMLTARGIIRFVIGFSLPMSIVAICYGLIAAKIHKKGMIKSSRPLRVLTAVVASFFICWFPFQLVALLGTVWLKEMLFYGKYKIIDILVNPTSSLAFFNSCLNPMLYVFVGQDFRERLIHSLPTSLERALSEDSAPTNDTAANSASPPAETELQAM
Autofluor Jurkat = counter-screen for VLA-4 integrin: compound autofluorescence in Jurkat cells. fluorescence ratio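 (tested at 10 µM compound in the well)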. 24,000 tested, 0.61% active. flow cytometry; hits give high values; 1 = vehicle-only cell background;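 active means fluorescence ratio above 2.44, which is 1 plus 3 SD of all ratios; inconclusive means signal too bright to measure linearly, ratio around 10 or more; inactive means fluorescence ratio below 2.44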;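 further: green fluorescence of cells measured with 488 nm excitation and 530 nm emission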
FPR ligand = ligands of human FPR, also counter-screen for FPRL1 ligands | FPR-expressing cells, fluorescent ligand binding, flow cytometry | inhibition, % (concentration not given with the values) | 24,000 tested, 0.74% active | AID 440;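 further: 0% = buffer wells and 100% = receptor blocker peptide wells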
LNCaP diff act = promotes differentiation of LNCaP prostate cells; flow cytometry side scatter, 4 d; side scatter shift, % at 10 µM; 24,000 tested, 0.56% active;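 active means side scatter shift above 30%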;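 further: androgen-responsive LNCaP prostate cancer cells in charcoal-stripped serum medium; percent of cells past a gate set so DMSO wells show 10% shift; higher shift means more granular cells and more differentiation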
Active calls of the source: *; ? = inconclusive; nt = no result shown. Unless noted, no stated cut-off is given here; in the data, active means inhibition above about 30%; inconclusive means no clear call, values can overlap the other calls; inactive means below that.

SMILES	VLA-4 allo ag	VLA-4 antagonist	FPRL1 ligand	Autofluor Jurkat	FPR ligand	LNCaP diff act
Cc1cc(C)n2nc(SCc3cc(=O)n4c(C)cccc4n3)nc2n1	2	15	6	1	4	4
Cc1ccc(-c2noc(CCC(=O)NC3CCN(Cc4ccccc4)CC3)n2)cc1	?	?	-1	1.1	-3	32*
COc1cccc(N2CCN(Cc3nc(N)nc(Nc4ccccc4OC)n3)CC2)c1	2	-8	0	1.1	0	12
Cc1ccccc1-c1nc(CN2CCC(C(=O)NC3CCN(Cc4ccccc4)CC3)CC2)c(C)o1	0	4	-2	1	-2	48*
N#CC1=C(N)SC(N)=C(C#N)C1CCc1ccccc1	?	?	-8	2.9*	-7	10
Cc1ccc(S(=O)(=O)NCCC(=O)NC2CCCC2)cc1	3	12	3	1	4	5
COC(=O)c1[nH]c(C)c(/C(O)=C2\C(=O)C(=O)N(CCCN3CCOCC3)C2c2ccccn2)c1C (centres undefined)	14	-42	-2	1	38*	15
COc1ccccc1-c1nnc(Nc2nc3c(OC)cccc3s2)o1	2	12	4	1.1	-4	18
O=C(c1ccccc1F)N1CCN(Cc2cccc(Cl)c2)CC1	-8	-6	6	1	16	7
CCN1C=C(Cc2cccs2)C2=C(C1)C(c1cccs1)C(C#N)=C(N)O2 (centres undefined)	?	?	-7	3.1*	6	nt
CCN1CCCC1CNC(=O)c1cc2c(-c3ccc(Cl)cc3)nn(C)c2s1 (centres undefined)	?	?	-7	1.1	3	64*
COc1cc(C2CC(=O)c3c([nH]c(C(=O)OCCOC(C)C)c3C)C2)cc(OC)c1OC (centres undefined)	2	5	1	1	8	11
Cc1ccc(-c2noc(CSc3nnnn3C3CCCCC3)n2)cc1	1	6	4	1.1	5	8
COc1ccc(NC(=O)C2CCCN(S(=O)(=O)c3cccc4cccnc34)C2)c(OC)c1 (centres undefined)	-5	12	-3	1.1	2	12
COc1ccccc1C(=O)Nc1c2c(nn1-c1cccc(C)c1C)CS(=O)C2 (centres undefined)	?	?	0	1.1	7	14
Cc1ccc(Cn2ccc(NC(=O)c3cc(-c4ccc(Br)cc4)on3)n2)cc1	8	-3	-6	0.98	-8	35*
COC(=O)C1=[N+]([O-])OC(C(=O)OC)C1c1c[nH]c2ccccc12 (centres undefined)	6	-4	77*	1	35*	8
CN1C(=O)c2ccccc2C(C(=O)NCC2CCCO2)C1c1c[nH]c2ccccc12 (centres undefined)	-3	14	-3	0.98	7	8
Cc1ccc2nc(N3CCN(C=O)CC3)nc(-c3ccccc3)c2c1	nt	nt	-1	nt	-9	nt
CC12C=CC3(CN(Cc4ccccc4)C(=O)C3C1C(=O)NC1CC1)O2 (centres undefined)	-1	-20	-4	1	0	5
CC(=O)OCCNc1cc(N2CCN(C)CC2)c2noc3c2c1C(=O)c1ccccc1-3	-6	14	53*	1.2	6	15
COc1ccc(/C(O)=C2\C(=O)C(=O)N(Cc3ccco3)C2c2cc(OC)ccc2OC)cc1 (centres undefined)	nt	nt	-4	nt	-11	nt
COc1ccc(C2C(C(C)=O)=C(C)N=c3s/c(=C/c4ccc5c(c4)OCO5)c(=O)n32)cc1 (centres undefined)	-4	-2	-3	1.4	-2	5
CCN1CCN(c2cc(C)c3cc(NC(=O)c4ccc(Br)o4)ccc3n2)CC1	-2	9	-12	1	-5	53*
Cc1nc2ncnn2c(C)c1Cc1ccc(Cl)cc1F	-6	-34	2	1.1	3	10
SMILES	VLA-4 allo ag	VLA-4 antagonist	FPRL1 ligand	Autofluor Jurkat	FPR ligand	LNCaP diff act
CC1(C)S[C@@H]2[C@H](NC(=O)Cc3ccccc3)C(=O)N2[C@H]1C(=O)O	1	-14	8	1	48*	4
Cc1nnc(NCc2n[nH]c(=O)c3ccccc23)c2ccccc12	-1	-15	0	1	8	33*
Cc1ccc(CNc2nc3ccccc3n3nnnc23)cc1	?	?	4	?	-24	35*
Cc1ccc(-c2noc(CCC(=O)NCCCN3CCN(c4cccc(Cl)c4)CC3)n2)cc1	?	?	0	1.1	-3	44*
O=C(CN1CCC(O)(c2ccc3c(c2)OCO3)CC1)OC1CCCCC1	-6	-10	2	0.98	1	4
Cc1cc(N2CCN(C)CC2)nc2ccc(NC(=O)c3ccc(Br)o3)cc12	?	?	5	1.2	2	35*
Cc1ccc(N2CCn3c2nc2c3c(=O)n(CCc3ccccc3)c(=O)n2C)cc1	-1	13	-9	1.1	-11	15
CCOc1ccc(/C(O)=C2/C(=O)C(=O)N(CC3CCCO3)C2c2ccc(C)o2)cc1 (centres undefined)	nt	nt	-6	nt	26	nt
CC(C)Cn1c(=O)c(C(=O)NCc2ccccn2)c(O)c2ccccc21	-9	1	-3	1.1	14	15
COc1ccc(Nc2nc(N3CCCC3)c3ccccc3n2)cc1	-14	42	4	1.1	6	50*
Cc1ccc(C2/C(=C(/O)c3ccc(Cl)cc3)C(=O)C(=O)N2CC2CCCO2)o1 (centres undefined)	nt	nt	-2	nt	60*	nt
COc1ccc(-c2oc3ncn(CCN4CCOCC4)c(=N)c3c2-c2ccc(OC)cc2)cc1	-4	2	-5	1	-8	34*
COc1ccc2nc(NC(=O)C3CCCN(S(=O)(=O)c4cccc5nsnc45)C3)sc2c1 (centres undefined)	?	?	-1	2.1	-13	4
CC1CCN(c2c(NCc3ccc(C(=O)N4c5ccccc5CC4C)cc3)c(=O)c2=O)CC1 (centres undefined)	1	4	-3	1.1	-1	10
Cc1ccc(NC(=O)C2C(=O)N(CCO)C3(C)CC2c2ccccc2O3)cc1 (centres undefined)	0	19	40*	0.96	31*	10
COCCCN1C(=O)C(O)=C(C(=O)c2ccco2)C1c1ccc(Br)cc1 (centres undefined)	4	-10	-4	1	48*	8
COc1ccc2oc(=O)c(C(=O)N3CCN(C45CC6CC(CC(C6)C4)C5)CC3)cc2c1	-15	-6	11	1.4	-1	18
CCn1c(N)c(C(=O)NCc2ccco2)sc1=S	4	0	6	1	-3	9
COc1ccc(Cl)cc1NC(=O)c1nc2nc(C)cc(C(F)F)n2n1	2	-26	4	1	8	1
O=C(c1ccc(Cl)cc1)N(Cc1cccs1)C1CCS(=O)(=O)C1 (centres undefined)	-4	-18	46*	1.1	28	6
CN1CCN(c2cc3c(c4c2[nH]c2ccccc24)C(=O)CC(C)(C)C3)CC1	-8	-6	-1	1.1	-10	63*
